The test system of assay [1] is Zika virus NS2B-NS3 protease. The assay can be described thus: Primary screen GU AMC qHTS for Zika virus inhibitors (AID 1347154).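 Note: 0% = no-inhibitor control and -100% = no-enzyme control; nearly all actives have a fitted effect of over 70% in size.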 Summed up:
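Unlinked Zika NS2B hydrophilic domain/NS3 protease domain noncovalent complex (25 nM final) in 10 mM Tris-HCl pH 8.0, 0.01% Tween 20, with AMC peptide substrate. Fluorescence (ex 340, em 450 nm) change over 15 min, room temperature; percent inhibition fitted to 4-parameter Hill equation.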

The target of assay [2] is 3',5'-cyclic-AMP phosphodiesterase 4B (Homo sapiens) (UniProt Q07343). The assay can be described thus: qHTS Assay for Inhibitors of PDE-IV (AID 607; active = well fitted activation curve with a large enough effect in the main read-out, with a control signal flat, not every such curve was filed as active; note: % of control where 0% means no effect). Summed up:
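ACTOne HEK293 cells carry a modified cAMP-gated CNG channel and express endogenous PDE4; plated 1000 cells/well, compounds up to 22.9 uM final. Membrane-potential dye fluorescence (ex 535/em 590) was read; parental cells received 10 uM forskolin + 100 uM RO 20-1724.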

Assay [3] deals with DNA dC->dU-editing enzyme APOBEC-3G (Homo sapiens) (UniProt Q9HC16). The assay can be described thus: qHTS for inhibitors of Vif-A3G interactions: Validation (AID 588379). Note: 0% is about no effect. In outline: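 Yellow fluorescence (Ex 488, Em 500-530) of Vif-coexpressing HeLa A3G-eYFP cells, scanned by Acumen cytometer, reports blocked A3G degradation. Cells plated at 700/well overnight at 37 deg C before compound addition, then a further overnight compound incubation at 37 deg C.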

In assay [4] the target is Luciferin 4-monooxygenase (Photinus pyralis) (UniProt P08659). The experiment in a line: Biochemical firefly luciferase enzyme assay for NPC (AID 624030).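 Note: purified P. pyralis luciferase at 10 nM with luciferin and ATP substrate; series mostly up to about 59 µM; 0% = DMSO and -100% = full luciferase inhibition by PTC124 control; nearly all actives have a fitted effect of over 70% in size.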 In outline:
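Counter-screen for direct inhibition of the luciferase enzyme by approved-drug library compounds, run at 10 nM enzyme in 50 mM Tris acetate (final). Luminescence was read within 5 min of enzyme-buffer addition and normalized to PTC124 versus DMSO (0%).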

Assay [5] can be described thus: Confirmatory qHTS for small molecule stabilizers of the endoplasmic reticulum resident proteome: Secreted ER Calcium Modulated Protein (SERCaMP) assay (AID 1508628). Note: potency is the fitted concentration of half-maximal effect; nearly all actives have a fitted effect of over 40% in size. In outline:
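Reporter secretion upon ER calcium depletion (100 nM thapsigargin, 4 h, 37C) is measured as medium luminescence with coelenterazine, after 16 h compound pretreatment of SH-SY5Y-GLuc-SERCaMP cells; primary at three concentrations up to 38.3 uM, follow-up at 11 (up to 76.6 uM).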

Molecules are shown by their SMILES. A number with no mark means an inactive call. Results filed as inconclusive are left out. Calls of active or inactive are those of the source. Unless noted, calls come from the whole dose curve; as a rule, active = well fitted curve in the direction sought with a large enough effect; inconclusive = small, poorly fitted or top-dose-only effect, or another doubt; inactive = no such curve, though single readings can be large; an effect the other way counts as inactive or inconclusive.

3',5'-cyclic-AMP phosphodiesterase 4B (Homo sapiens), sequence (Q07343 whole entry, looked up): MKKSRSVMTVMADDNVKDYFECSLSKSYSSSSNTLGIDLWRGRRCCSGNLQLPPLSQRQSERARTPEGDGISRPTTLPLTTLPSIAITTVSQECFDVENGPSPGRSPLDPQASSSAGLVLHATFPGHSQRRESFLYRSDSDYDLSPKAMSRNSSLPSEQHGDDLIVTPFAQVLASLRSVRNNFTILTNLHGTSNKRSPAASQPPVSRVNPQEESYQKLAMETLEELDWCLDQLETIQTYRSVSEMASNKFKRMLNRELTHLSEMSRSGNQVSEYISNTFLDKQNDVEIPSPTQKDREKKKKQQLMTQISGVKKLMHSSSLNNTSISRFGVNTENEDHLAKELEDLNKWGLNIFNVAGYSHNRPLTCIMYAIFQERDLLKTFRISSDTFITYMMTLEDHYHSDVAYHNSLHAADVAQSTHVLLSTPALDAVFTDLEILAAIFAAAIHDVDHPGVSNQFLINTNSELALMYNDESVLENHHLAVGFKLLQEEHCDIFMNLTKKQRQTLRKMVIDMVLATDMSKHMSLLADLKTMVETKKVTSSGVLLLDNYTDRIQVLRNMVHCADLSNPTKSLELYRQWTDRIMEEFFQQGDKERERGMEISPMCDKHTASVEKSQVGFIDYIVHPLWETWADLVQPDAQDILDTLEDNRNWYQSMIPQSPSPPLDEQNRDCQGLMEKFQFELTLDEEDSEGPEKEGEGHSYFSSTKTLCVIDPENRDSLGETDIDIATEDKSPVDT
Luciferin 4-monooxygenase (Photinus pyralis), sequence (P08659 whole entry, looked up): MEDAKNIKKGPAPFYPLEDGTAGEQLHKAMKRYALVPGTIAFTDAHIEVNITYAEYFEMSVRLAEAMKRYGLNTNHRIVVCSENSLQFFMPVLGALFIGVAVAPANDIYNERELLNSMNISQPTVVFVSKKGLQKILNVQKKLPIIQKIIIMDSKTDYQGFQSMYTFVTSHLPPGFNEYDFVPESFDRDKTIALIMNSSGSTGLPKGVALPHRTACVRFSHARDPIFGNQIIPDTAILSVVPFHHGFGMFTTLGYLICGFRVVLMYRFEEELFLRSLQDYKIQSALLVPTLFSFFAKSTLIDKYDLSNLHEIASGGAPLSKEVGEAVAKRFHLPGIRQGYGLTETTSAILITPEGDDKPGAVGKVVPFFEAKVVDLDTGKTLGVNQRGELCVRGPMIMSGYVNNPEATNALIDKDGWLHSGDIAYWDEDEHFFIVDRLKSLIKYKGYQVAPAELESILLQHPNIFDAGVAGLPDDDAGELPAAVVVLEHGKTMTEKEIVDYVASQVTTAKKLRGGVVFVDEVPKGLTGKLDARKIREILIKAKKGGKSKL
DNA dC->dU-editing enzyme APOBEC-3G (Homo sapiens), sequence (Q9HC16 whole entry, looked up): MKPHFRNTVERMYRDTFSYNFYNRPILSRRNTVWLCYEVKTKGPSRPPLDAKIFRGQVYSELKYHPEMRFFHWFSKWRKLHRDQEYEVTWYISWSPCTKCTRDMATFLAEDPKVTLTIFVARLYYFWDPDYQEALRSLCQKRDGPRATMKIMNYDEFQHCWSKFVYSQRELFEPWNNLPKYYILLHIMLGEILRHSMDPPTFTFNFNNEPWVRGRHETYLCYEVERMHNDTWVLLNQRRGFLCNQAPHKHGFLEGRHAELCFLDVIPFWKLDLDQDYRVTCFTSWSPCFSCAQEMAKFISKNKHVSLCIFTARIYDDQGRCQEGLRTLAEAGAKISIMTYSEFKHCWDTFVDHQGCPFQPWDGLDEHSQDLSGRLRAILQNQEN

On to `CCCCC/C=C\C[C@@H](/C=C/C=C\C/C=C\CCCC(=O)O)OO`, for which the activity change, negative = inhibition in assay [1] is 11.4% [at 0.59 µM].

Take `C[C@H]1C[C@H](C)C(=O)[C@@H]([C@H](O)CC2CC(=O)NC(=O)C2)C1`: the Potency result in assay [2], in assay [3], in assay [4] and in assay [1] was “inactive” each time. Also, the Potency in assay [5] is 282 nM (active).

`CCC(Sc1ccccc1)C(=O)OC1CC2CCC(C1)N2C` (stereo not drawn): the Potency result in assay [1] is “inactive”. The Potency in assay [5] was 5620 nM (active).

These data come from PubChem BioAssay (NCATS).
